FBW7 act: activators of human E3 ligase FBW7; Q969H0; AlphaScreen FBW7–phospho-cyclin E peptide binding, activator screen; normalized activity (activation), % at 26.1 µM; 650,000 compounds, 0.13% hits; AID 1259310; in the data active means normalized activity above about 1.9%;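 further: purified mutant Fbw7 with reduced substrate affinity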
Target sequence (Q969H0 whole entry, looked up): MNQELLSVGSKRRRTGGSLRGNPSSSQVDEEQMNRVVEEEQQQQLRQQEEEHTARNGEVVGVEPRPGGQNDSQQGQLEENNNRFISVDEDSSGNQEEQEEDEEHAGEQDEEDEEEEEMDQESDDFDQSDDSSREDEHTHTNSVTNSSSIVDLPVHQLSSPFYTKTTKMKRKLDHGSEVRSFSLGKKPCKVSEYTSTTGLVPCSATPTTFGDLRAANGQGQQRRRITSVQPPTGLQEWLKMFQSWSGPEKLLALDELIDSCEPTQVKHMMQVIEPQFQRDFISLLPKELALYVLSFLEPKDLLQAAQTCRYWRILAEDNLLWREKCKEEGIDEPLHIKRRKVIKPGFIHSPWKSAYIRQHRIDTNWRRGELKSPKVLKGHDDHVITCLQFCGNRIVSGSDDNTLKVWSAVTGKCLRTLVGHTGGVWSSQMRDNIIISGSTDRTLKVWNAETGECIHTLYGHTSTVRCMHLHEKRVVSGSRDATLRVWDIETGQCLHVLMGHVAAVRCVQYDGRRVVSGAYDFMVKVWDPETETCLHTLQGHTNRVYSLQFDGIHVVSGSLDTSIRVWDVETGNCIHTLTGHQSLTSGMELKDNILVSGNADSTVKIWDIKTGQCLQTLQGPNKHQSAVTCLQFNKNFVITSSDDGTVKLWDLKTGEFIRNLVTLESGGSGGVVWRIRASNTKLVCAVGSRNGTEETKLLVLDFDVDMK
GPR151 activ: activates the human receptor GPR151; PathHunter beta-arrestin GPR151 cells, luminescence; activation, % at 11.2 µM; 650,000 compounds, 1% hits; Q8TDV0; AID 1508602; in the data active means activation above about 4.9%;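 further: 0% = median of compound wells and 100% = cells with positive control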
TEAD-YAP inh: TEAD-YAP interaction inhibition; HEK-TIYL cells, TEAD-Gal4/YAP UAS-luciferase luminescence; inhibition, % at 9.12 µM; 640,000 compounds, 1.4% hits; AID 1259422; in the data active means inhibition above about 32%;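 further: 0% = median of test compound wells and 100% = reference inhibitor wells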
MITF inh: blocks human microphthalmia-associated transcription factor; AlphaScreen MITF homodimerization, bead proximity signal; AID 1259374; inhibition, % at 2.6 µM; O75030; 650,000 compounds, 0.91% hits; in the data active means inhibition above about 50%;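 further: 0% = vehicle wells with protein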
GPR151 confirm: confirmation of human GPR151 activators. activation, % at 11.2 µM. 6,700 tested, under 10 active. shares compounds with GPR151 activ. GPR151 PathHunter beta-arrestin cells, luminescence, 90 min; % of EA-reagent control over plate median;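 active means mean percent activation across replicates above the confirmation screen cutoff of 4.91%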
GPR119 ag: activates human GPR119 in a GPR151 counter-screen. GPR119 PathHunter beta-arrestin cells, luminescence, 90 min; 0 = compound-well median, 100 = enzyme-acceptor control. activation, % at 11.2 µM. 6,700 compounds, 0.3% hits. shares compounds with GPR151 activ;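 active means mean percent activation in the counterscreen above 29.09%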;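 further: counterscreen on off-target GPR119 to flag nonselective hits from the GPR151 activator screen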
* marks the source's active call; other numbers are inactive results. In the library only some 3.4% were active in any assay of this set; here they are far more common.

What do the screens show for `CN(C)CCNc1nc2c(c(=O)[nH]c(=O)n2C)n1Cc1ccc([N+](=O)[O-])cc1`?
FBW7 act: 0; GPR151 activ: 5.1*; TEAD-YAP inh: 5; MITF inh: 9; GPR151 confirm: 1; GPR119 ag: 6

Results for Cc1cc(C)cc(C(=O)Nc2c3c(nn2-c2ccc(F)cc2)CSC3)c1 ?
FBW7 act: 0; GPR151 activ: 1; TEAD-YAP inh: 18; MITF inh: 2

What do the screens show for `CCC1CN(CC(=O)NCc2cnc3ccccc3c2)Cc2cc(OC)ccc2O1` (centres undefined)?
FBW7 act: 0; GPR151 activ: 0; TEAD-YAP inh: 6; MITF inh: -2

Results for Oc1ccc(CCNc2nc(Nc3ccc(-n4ccnc4)cc3)nc3c2ncn3-c2ccccc2)cc1 ?
FBW7 act: 0; GPR151 activ: 0; TEAD-YAP inh: 16; MITF inh: 3

How did CCOc1ccc2nc(C(=O)N3CCCCC3)sc2c1 do in these assays?
FBW7 act: 0; GPR151 activ: 11*; TEAD-YAP inh: -63; MITF inh: 4; GPR151 confirm: -1; GPR119 ag: -4

Results for O=C(CCN1CCN(C2c3ccccc3-c3ccccc32)CC1)Nc1ccccc1F ?
FBW7 act: 0; GPR151 activ: 5.1*; TEAD-YAP inh: -4; MITF inh: 6; GPR151 confirm: 1; GPR119 ag: 10

How did CC(C)CCNC(=O)CN1CCN(Cc2ccccc2Cl)C1=O do in these assays?
FBW7 act: 0; GPR151 activ: 2; TEAD-YAP inh: -2; MITF inh: -7

What do the screens show for `COc1ccc(N2CCN(C(=O)C(c3ccccc3)c3ccccc3)CC2)nn1`?
FBW7 act: 0; GPR151 activ: 5.7*; TEAD-YAP inh: 3; MITF inh: 7; GPR151 confirm: 1; GPR119 ag: 1

What do the screens show for `c1cc2c(cc1OCCNC1CCCC1)CCC2`?
FBW7 act: 0; GPR151 activ: 6.5*; TEAD-YAP inh: 1; MITF inh: -44; GPR151 confirm: 0; GPR119 ag: -2

How did N#Cc1c(-c2ccccc2)cc(-c2ccccc2)nc1SCc1ccc(Cl)c(Cl)c1 do in these assays?
FBW7 act: 0; GPR151 activ: 0; TEAD-YAP inh: -8; MITF inh: 5

Results for O=C(NCCCN1CCN(c2ccc(Cl)cc2)CC1)Nc1ccccc1 ?
FBW7 act: 0; GPR151 activ: 6.6*; TEAD-YAP inh: -7; MITF inh: 4; GPR151 confirm: 0; GPR119 ag: 8

What do the screens show for `CC(C)(c1ccc(Oc2ccc(N)cc2)cc1)c1ccc(Oc2ccc(N)cc2)cc1`?
FBW7 act: 0; GPR151 activ: 2; TEAD-YAP inh: 11; MITF inh: 9

Results for Cc1cccc(N(CC(=O)NC(C)(C)C)C(=O)CCC(=O)Nc2cc(C)ccn2)c1 ?
FBW7 act: 0; GPR151 activ: 0; TEAD-YAP inh: -1; MITF inh: 5

How did NC(=O)C(=O)NCc1ccc(Cl)cc1 do in these assays?
FBW7 act: 1; GPR151 activ: 5.9*; TEAD-YAP inh: -1; MITF inh: 2; GPR151 confirm: 0; GPR119 ag: -2

Results for O=C(Nc1cc(Oc2ccc3oc4c(c3c2)CCCC4)cc([N+](=O)[O-])c1)c1nn2c(C(F)(F)F)cc(-c3ccccc3)nc2c1Cl ?
FBW7 act: 0; GPR151 activ: 0; TEAD-YAP inh: 3; MITF inh: 16

How did CCSc1nc2sc3c(c2c(=O)n1-c1ccc(C)cc1)CCC(C(C)(C)C)C3 (centres undefined) do in these assays?
FBW7 act: 1; GPR151 activ: 1; TEAD-YAP inh: -9; MITF inh: 15

Results for N#Cc1cc2c(N)c(C(=O)Nc3ccccc3)sc2nc1N ?
FBW7 act: 0; GPR151 activ: 1; TEAD-YAP inh: -22; MITF inh: 18

What do the screens show for `COC(=O)c1cc(C)sc1NC(=S)N1CCCCCC1`?
FBW7 act: 0; GPR151 activ: 8.7*; TEAD-YAP inh: -22; MITF inh: -8; GPR151 confirm: 1; GPR119 ag: -1

How did CCOc1ccc2[nH]c(=O)c(CN(CCOC)C(=O)Nc3ccc(C)cc3)cc2c1 do in these assays?
FBW7 act: 0; GPR151 activ: 0; TEAD-YAP inh: -5; MITF inh: -2

What do the screens show for `COc1cc2c(cc1OC)[C@@H](c1ccccc1)CN(C)CC2`?
FBW7 act: 0; GPR151 activ: 7.5*; TEAD-YAP inh: 2; MITF inh: 24; GPR151 confirm: 0; GPR119 ag: -8

What do the screens show for `CC(=O)c1cccc(-c2nc(NCc3ccccc3)c3ncn(-c4ccsc4)c3n2)c1`?
FBW7 act: 0; GPR151 activ: 4; TEAD-YAP inh: 14; MITF inh: 7

How did Cc1ccc(-n2c(SCC(=O)NCc3ccccc3)nc3n[nH]c(C)c3c2=N)cc1Cl do in these assays?
FBW7 act: 0; GPR151 activ: 5; TEAD-YAP inh: 19; MITF inh: 19

What do the screens show for `O=C(NCc1ccccc1)c1cnc2cc(-c3cn[nH]c3)ccn12`?
FBW7 act: 0; GPR151 activ: 6.2*; TEAD-YAP inh: -10; MITF inh: 1; GPR151 confirm: 0; GPR119 ag: 12

Results for CCCOc1ccc(C(=O)Nc2ccc(N3CCN(C(=O)c4ccccc4)CC3)cc2)cc1 ?
FBW7 act: 0; GPR151 activ: -2; TEAD-YAP inh: -1; MITF inh: -12

How did CC1Cc2ccccc2N1S(=O)(=O)c1ccccc1F (centres undefined) do in these assays?
FBW7 act: 0; GPR151 activ: -2; TEAD-YAP inh: 0; MITF inh: 4

What do the screens show for `CC1CCN(C(=O)CSc2nc3[nH]ncc3c(=O)[nH]2)CC1`?
FBW7 act: 0; GPR151 activ: 7.7*; TEAD-YAP inh: -5; MITF inh: 0; GPR151 confirm: 1; GPR119 ag: 10

How did CCNc1nc(NCC)n2c(SCC(=O)Nc3ccccc3C)nnc2n1 do in these assays?
FBW7 act: 0; GPR151 activ: 6.8*; TEAD-YAP inh: 3; MITF inh: -14; GPR151 confirm: 0; GPR119 ag: 1

How did COC(=O)c1cc(OC)c(OC)cc1NC(=O)c1ccccc1C do in these assays?
FBW7 act: 0; GPR151 activ: 9.7*; TEAD-YAP inh: 3; MITF inh: 14; GPR151 confirm: 1; GPR119 ag: -6

How did Cc1cc(OC(C)C(=O)NNC(=O)Nc2cccc(Cl)c2Cl)ccc1[N+](=O)[O-] (centres undefined) do in these assays?
FBW7 act: 0; GPR151 activ: 6.1*; TEAD-YAP inh: -6; MITF inh: 19; GPR151 confirm: 0; GPR119 ag: 4

Screens as filed in PubChem.
